PubChem BioAssay (NCATS)
Results filed as inconclusive are left out. The source made the active and inactive calls. Unless noted, the call rests on the fitted dose curve; in most records, active means well fitted curve in the direction sought with a large enough effect; inconclusive means small, poorly fitted or top-dose-only effect, or another doubt; inactive means no such curve, though single readings can be large; an effect the other way counts as inactive or inconclusive.

Assays:
[1] = target: Estrogen receptor (Homo sapiens) (UniProt P03372); assay: qHTS assay for small molecule antagonists of estrogen receptor alpha signaling (AID 588513; active means well fitted curve in the direction sought with a large enough effect in the signal ratio, with a control signal flat, not every such curve was filed as active; the % refers to the signal ratio; further: on the % scale 0 is the no-effect control and ±100 the full control effect)
Chain of Estrogen receptor (Homo sapiens) (P03372 whole entry, looked up): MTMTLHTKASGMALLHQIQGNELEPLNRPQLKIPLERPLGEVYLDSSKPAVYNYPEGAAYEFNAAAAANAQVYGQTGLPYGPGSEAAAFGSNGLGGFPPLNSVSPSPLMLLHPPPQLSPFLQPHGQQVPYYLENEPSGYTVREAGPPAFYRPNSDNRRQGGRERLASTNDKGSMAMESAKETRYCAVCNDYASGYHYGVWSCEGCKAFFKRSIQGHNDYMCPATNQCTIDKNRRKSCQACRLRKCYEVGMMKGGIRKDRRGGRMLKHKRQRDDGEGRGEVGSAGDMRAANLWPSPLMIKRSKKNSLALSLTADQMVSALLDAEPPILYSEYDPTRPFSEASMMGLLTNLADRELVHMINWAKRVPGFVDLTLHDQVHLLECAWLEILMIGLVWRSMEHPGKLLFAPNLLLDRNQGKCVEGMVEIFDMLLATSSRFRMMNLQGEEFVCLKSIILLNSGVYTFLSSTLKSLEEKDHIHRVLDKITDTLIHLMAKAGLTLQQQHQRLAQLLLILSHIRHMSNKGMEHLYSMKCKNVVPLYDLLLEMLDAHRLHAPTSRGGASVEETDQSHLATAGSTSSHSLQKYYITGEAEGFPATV
Outline: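 Antagonist-mode qHTS in ER-alpha-UAS-bla HEK 293 cells: compound titration, 0.5nM estradiol for 18 h, CCF4 fluorescence, Hill-derived IC50.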

[2] = target: Estrogen receptor (Homo sapiens) (UniProt P03372); assay: qHTS assay for small molecule agonists of estrogen receptor alpha signaling (AID 588514; calls by dose curve;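 further: 0% = vehicle only and 100% = reference agonist; nearly all actives have a fitted effect of over 70% in size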)
Outline: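 Fluorescence from CCF4 cleavage reports ER-alpha-driven beta-lactamase expression in HEK 293 cells treated 18 hrs at 37 C. Data normalized to 17-beta-estradiol (20 nM) and DMSO, fitted to Hill equation.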

[3] = target: Glucocorticoid receptor (Homo sapiens) (UniProt P04150); assay: qHTS assay for small molecule antagonists of glucocorticoid receptor signaling (AID 588533; active means well fitted inhibition curve with a large enough effect in the signal ratio, with a control signal flat, not every such curve was filed as active; the % refers to the signal ratio;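 further: cells stimulated with 2 nM dexamethasone as agonist; on the % scale 0 is the no-effect control and ±100 the full control effect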)
Chain of Glucocorticoid receptor (Homo sapiens) (P04150 whole entry, looked up): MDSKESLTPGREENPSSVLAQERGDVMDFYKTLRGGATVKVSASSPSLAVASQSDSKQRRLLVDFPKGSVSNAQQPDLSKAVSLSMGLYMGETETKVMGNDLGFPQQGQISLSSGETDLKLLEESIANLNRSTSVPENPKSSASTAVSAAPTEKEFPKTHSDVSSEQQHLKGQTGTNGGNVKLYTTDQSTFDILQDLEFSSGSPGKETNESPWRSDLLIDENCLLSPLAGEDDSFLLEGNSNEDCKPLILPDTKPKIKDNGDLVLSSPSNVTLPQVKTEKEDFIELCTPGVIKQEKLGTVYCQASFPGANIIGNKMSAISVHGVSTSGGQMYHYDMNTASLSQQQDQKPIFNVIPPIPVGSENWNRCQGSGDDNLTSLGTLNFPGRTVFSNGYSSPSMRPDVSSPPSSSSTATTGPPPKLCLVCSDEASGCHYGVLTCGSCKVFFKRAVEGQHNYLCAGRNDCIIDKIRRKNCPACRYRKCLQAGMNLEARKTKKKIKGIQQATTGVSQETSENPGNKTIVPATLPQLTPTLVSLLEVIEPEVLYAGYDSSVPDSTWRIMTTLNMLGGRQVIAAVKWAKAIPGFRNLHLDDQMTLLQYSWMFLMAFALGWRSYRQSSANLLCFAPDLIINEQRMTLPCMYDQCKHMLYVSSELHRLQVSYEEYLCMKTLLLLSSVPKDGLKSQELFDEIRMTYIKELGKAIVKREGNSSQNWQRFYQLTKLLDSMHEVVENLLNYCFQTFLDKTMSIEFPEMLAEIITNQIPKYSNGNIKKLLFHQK
Outline: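 Antagonist-mode qHTS: compound titrations added to GRE-bla HeLa cells, then dexamethasone 2 nM final; 18 h, 37 C. CCF4 FRET fluorescence normalized to dexamethasone and DMSO; IC50 from Hill fit.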

[4] = target: Peroxisome proliferator-activated receptor gamma (Homo sapiens) (UniProt P37231); assay: qHTS assay for small molecule agonists of peroxisome proliferator-activated receptor gamma signaling (AID 588536; active means well fitted curve in the direction sought with a large enough effect in the signal ratio, with a control signal flat, not every such curve was filed as active; the % refers to the signal ratio;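 further: 0% = DMSO basal wells and 100% = rosiglitazone at 2 µM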)
Chain of Peroxisome proliferator-activated receptor gamma (Homo sapiens) (P37231 whole entry, looked up): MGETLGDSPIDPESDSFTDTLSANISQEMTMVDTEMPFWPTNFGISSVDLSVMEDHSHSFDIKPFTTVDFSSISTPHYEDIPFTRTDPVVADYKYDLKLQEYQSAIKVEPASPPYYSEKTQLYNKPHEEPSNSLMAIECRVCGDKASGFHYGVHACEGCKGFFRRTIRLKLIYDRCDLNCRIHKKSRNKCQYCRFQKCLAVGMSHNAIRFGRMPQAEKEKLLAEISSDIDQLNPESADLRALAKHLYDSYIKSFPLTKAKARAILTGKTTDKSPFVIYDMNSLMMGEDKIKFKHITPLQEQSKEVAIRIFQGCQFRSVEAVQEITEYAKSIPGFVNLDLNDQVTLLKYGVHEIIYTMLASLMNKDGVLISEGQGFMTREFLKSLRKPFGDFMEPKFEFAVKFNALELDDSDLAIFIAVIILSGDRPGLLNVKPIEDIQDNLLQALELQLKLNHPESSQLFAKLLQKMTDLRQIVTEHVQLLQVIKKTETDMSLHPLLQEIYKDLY
Outline: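 Compound treatment: 16 h, 37 C, HEK293 GeneBLAzer cells. Detection: CCF4, 2 h RT. Values: Hill-fit EC50, efficacy as % of 2 uM rosiglitazone.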

[5] = qHTS assay for small molecule agonists of retinoid X receptor alpha signaling (AID 588544; calls by dose curve;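 on activation: 0% = DMSO basal wells and 100% = reference agonist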); conditions: HEK293T RXRa-UAS-bla, beta-lactamase reporter, 18 h; 530 nm emission
[6] = target: Retinoic acid receptor RXR-alpha (Homo sapiens) (UniProt P19793); assay: as above
Chain of Retinoic acid receptor RXR-alpha (Homo sapiens) (P19793 whole entry, looked up): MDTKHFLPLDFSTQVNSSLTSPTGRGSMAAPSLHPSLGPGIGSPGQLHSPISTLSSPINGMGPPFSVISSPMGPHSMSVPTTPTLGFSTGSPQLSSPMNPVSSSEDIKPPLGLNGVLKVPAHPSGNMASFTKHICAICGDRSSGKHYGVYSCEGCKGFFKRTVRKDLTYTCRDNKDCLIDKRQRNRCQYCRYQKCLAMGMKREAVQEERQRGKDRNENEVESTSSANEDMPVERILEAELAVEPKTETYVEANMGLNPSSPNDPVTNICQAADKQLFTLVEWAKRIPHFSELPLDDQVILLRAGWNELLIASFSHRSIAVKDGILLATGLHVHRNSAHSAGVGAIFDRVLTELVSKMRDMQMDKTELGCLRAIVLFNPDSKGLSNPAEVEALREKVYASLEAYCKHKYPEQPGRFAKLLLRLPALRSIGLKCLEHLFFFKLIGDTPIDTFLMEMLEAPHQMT

[7] = target: Thyroid hormone receptor beta (Homo sapiens) (UniProt P10828); assay: qHTS assay for small molecule agonists of thyroid hormone receptor beta signaling (AID 588545; calls by dose curve;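 further: 0% = DMSO only and 100% = 10 nM T3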)
Chain of Thyroid hormone receptor beta (Homo sapiens) (P10828 whole entry, looked up): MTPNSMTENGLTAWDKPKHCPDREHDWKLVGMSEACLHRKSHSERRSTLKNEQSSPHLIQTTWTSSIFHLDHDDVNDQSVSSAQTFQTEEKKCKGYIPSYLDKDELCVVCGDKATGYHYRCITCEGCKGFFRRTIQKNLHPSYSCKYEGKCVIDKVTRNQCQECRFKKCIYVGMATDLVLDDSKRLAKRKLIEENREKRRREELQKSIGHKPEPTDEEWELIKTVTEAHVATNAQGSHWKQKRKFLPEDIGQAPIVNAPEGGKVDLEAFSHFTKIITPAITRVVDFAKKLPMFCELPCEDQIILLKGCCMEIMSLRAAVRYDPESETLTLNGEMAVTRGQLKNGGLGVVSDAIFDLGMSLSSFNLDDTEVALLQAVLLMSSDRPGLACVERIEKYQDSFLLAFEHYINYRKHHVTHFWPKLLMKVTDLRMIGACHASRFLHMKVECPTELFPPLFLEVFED
Outline: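 TR-UAS-bla-GripTite HEK 293 cells in medium with 2% charcoal/dextran FBS, 0.1 mM NEAA and 1 mM sodium pyruvate were treated with titrated compounds for 18 hrs at 37 C. Beta-lactamase reporter was read with CCF4 dye (ex 405, em 460/530 nm); EC50 from Hill fits.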

[8] = qHTS assay for small molecule antagonists of retinoid X receptor alpha signaling (AID 588546; active means well fitted inhibition curve with a large enough effect in the signal ratio, with a control signal flat, not every such curve was filed as active; the % refers to the signal ratio;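 further: cells stimulated with 9-cis-retinoic acid as agonist; on the % scale 0 is the no-effect control and ±100 the full control effect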); conditions: HEK293T RXRa-UAS-bla, beta-lactamase ratio, antagonist mode; measured here: W530 green channel, cytotoxicity proxy
Outline: (§1)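 Beta-lactamase reporter inhibition, read as CCF4 fluorescence ratio (ex 405, em 460/530 nm) after 2 h at RT. HEK293T UAS-bla cells, 2500/well, were stimulated with 9-cis-RA at 500 or 100 nM final alongside test compound for 18 h at 37 C.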

[9] = target: Retinoic acid receptor RXR-alpha (Homo sapiens) (UniProt P19793); assay: as above; conditions: HEK293T RXRa-UAS-bla, beta-lactamase ratio, antagonist mode
Outline: as §1

[10] = qHTS assay for environmental chemicals that activate the Aryl hydrocarbon Receptor (AhR) signaling pathway (AID 651777); conditions: 1A2-DRE human hepatoma cells, luciferase, 24 h; activation: stronger effect = higher value; further: % of control where 0% means no effect; nearly all actives have a fitted effect of over 15% in size
Outline: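 1A2-DRE human hepatoma reporter line; 1,200 cells/well; cmpd or DMSO 24 h, 37 C/5% CO2; One-Glo 30 min RT; luciferase lum.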

[11] = target: Peroxisome proliferator-activated receptor alpha (Homo sapiens) (UniProt Q07869); assay: qHTS assay for small molecule agonists of the peroxisome proliferator-activated receptor alpha (PPARalpha) signaling pathway (AID 651778); conditions: PathHunter PPARalpha complementation, chemiluminescence, 6 h; max response: stronger effect = higher value; further: % of control where 0% means no effect
Chain of Peroxisome proliferator-activated receptor alpha (Homo sapiens) (Q07869 whole entry, looked up): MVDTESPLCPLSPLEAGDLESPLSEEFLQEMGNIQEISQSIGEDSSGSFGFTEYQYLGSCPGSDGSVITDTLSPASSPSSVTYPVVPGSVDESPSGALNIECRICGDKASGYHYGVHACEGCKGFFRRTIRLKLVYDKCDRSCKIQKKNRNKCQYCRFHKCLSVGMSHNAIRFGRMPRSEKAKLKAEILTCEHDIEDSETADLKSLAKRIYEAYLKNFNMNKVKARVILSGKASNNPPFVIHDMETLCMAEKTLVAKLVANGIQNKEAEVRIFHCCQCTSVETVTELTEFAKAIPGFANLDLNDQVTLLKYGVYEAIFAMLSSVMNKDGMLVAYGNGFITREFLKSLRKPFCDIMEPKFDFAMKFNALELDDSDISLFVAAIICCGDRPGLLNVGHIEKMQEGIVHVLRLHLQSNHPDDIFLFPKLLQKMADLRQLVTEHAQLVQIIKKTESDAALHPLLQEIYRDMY
Outline: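 Chemiluminescence from complemented enzyme reported PPARalpha activation in cells after 6 hr of compound treatment at 37 C. The detection reagent was incubated for 60 min at room temperature, and compounds were scored as agonists.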

[12] = qHTS assay for small molecule agonists of the antioxidant response element (ARE) signaling pathway measured by Nrf2-dependant transcriptional activity (AID 720636; active means well fitted curve in the direction sought with a large enough effect in the repeat runs; an effect the other way counts as inactive or inconclusive;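 further: HepG2 cells with an ARE-driven luciferase reporter; % of control where 0% means no effect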)
Outline: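 Cells: ARE-luc HepG2 with Nrf2-responsive luciferase. Medium contained 1% dialyzed FBS. Compound exposure lasted 16 hr at 37 C and 5% CO2, followed by ONE-Glo luciferase detection.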

[13] = qHTS assay for small molecule agonists of the antioxidant response element (ARE) signaling pathway measured by Nrf2-dependant transcriptional activity - cell viability counter screen (AID 720653; active means well fitted curve in the direction sought with a large enough effect in the repeat runs; an effect the other way counts as inactive or inconclusive; further: on the % scale 0 is the no-effect control and ±100 the full control effect); conditions: ARE-bla HepG2 viability, CellTiter-Glo ATP luminescence, 16 h; max response: stronger effect = lower value
Outline: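 Cytotoxicity counter screen: intracellular ATP quantified by CellTiter-Glo luminescence in the same ARE-bla HepG2 plates, after 16 h compound exposure and a 2 h beta-lactamase substrate step.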

[14] = qHTS assay for cell viability of HEK293 cells (AID 743288); conditions: ATP luminescence (CellTiter-Glo), 18 h; max response: stronger effect = lower value; further: on the % scale 0 is the no-effect control and ±100 the full control effect; nearly all actives have a fitted effect of over 50% in size
Outline: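 HEK293, 18 h, 37 C, ATP luminescence. Cells at 2,000/well were allowed at least 5 h to settle before dosing; CellTiter-Glo developed 30 min at RT.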

[15] = target: Nuclear receptor subfamily 1 group I member 2 (Rattus norvegicus) (UniProt Q9R1A7); assay: qHTS assay for small molecule activators of the rat pregnane X receptor (rPXR) signaling pathway (AID 651751; call rule not given here; further: 0% is about no effect); conditions: rPXR reporter cells, luciferase (One-Glo), 24 h
Chain of Nuclear receptor subfamily 1 group I member 2 (Rattus norvegicus) (Q9R1A7 whole entry, looked up): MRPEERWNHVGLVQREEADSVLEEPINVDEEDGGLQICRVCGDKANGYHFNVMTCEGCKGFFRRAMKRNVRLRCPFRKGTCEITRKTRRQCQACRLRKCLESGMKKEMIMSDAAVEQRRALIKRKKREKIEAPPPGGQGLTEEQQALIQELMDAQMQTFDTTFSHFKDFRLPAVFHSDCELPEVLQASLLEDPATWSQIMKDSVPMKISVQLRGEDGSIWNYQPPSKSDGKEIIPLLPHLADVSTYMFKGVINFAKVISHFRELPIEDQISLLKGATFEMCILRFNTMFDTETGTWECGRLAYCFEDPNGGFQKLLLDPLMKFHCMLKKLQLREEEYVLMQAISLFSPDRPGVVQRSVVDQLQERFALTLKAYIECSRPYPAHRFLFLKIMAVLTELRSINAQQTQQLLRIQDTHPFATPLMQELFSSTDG

[16] = qHTS assay for small molecule activators of the human pregnane X receptor (PXR) signaling pathway (AID 720659; call rule not given here; further: 0% is about no effect)
[17] = qHTS assay for small molecule activators of the nuclear factor-kappa B (NF-kB) signaling pathway (AID 651749; active means well fitted activation curve with a large enough effect in the signal ratio; the % refers to the signal ratio; further: series mostly up to about 77 µM; % of control where 0% means no effect); conditions: NF-kB-bla ME-180 cells, beta-lactamase FRET ratio, 16 h; activation: stronger effect = higher value
Outline: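 FRET-based beta-lactamase detection in ME-180 cells reports NF-kB response-element-driven transcription following overnight (16 hr) compound treatment.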

[18] = qHTS assay for cell viability of the p53RE-bla HCT-116 cell line (AID 743292); further: on the % scale 0 is the no-effect control and ±100 the full control effect; nearly all actives have a fitted effect of over 55% in size
Outline: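 HCT-116 p53RE-bla cells seeded 4,000/well; 5 h at 37 C; compound (DMSO) added; 16 h at 37 C; CellTiter-Glo added, 30 min RT; luminescence read.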

[19] = qHTS assay for small molecule antagonists of peroxisome proliferator-activated receptor delta signaling (AID 588535; active means well fitted inhibition curve with a large enough effect in the signal ratio, with a control signal flat, not every such curve was filed as active; the % refers to the signal ratio;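 on max response: cells co-treated with a PPAR-delta agonist as stimulator during compound exposure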); conditions: HEK293T PPARd-UAS-bla, beta-lactamase FRET ratio, 18 h; 460 nm channel
Outline: (§2)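 Antagonist-mode qHTS using GeneBLAzer PPAR-delta-UAS-bla HEK293T cells; compound exposure 18 hrs at 37 C over a titration. Ratiometric CCF4 fluorescence at 460/530 nm; concentration-response points fitted to the Hill equation.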

[20] = target: Peroxisome proliferator-activated receptor delta (Homo sapiens) (UniProt Q03181); assay: as above
Chain of Peroxisome proliferator-activated receptor delta (Homo sapiens) (Q03181 whole entry, looked up): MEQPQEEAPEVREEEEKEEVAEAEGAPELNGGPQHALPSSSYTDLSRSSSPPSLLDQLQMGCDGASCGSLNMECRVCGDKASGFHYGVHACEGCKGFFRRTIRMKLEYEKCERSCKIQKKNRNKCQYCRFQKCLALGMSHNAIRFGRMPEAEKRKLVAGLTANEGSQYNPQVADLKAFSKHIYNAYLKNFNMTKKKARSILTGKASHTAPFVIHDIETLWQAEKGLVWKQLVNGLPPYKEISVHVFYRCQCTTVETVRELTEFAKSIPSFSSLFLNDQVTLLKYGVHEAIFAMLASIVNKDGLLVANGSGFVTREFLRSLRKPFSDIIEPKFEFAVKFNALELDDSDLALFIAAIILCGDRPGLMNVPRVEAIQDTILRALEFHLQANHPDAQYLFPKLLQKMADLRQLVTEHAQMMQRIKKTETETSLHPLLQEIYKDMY
Outline: as §2

CCCC/C=C/CCCCO
-14.6%: max response [5]
inactive: Potency [1] | Potency [2] | Potency [3] | outcome [4] | Potency [6] | Potency [7] | max response [9] -16.5% | activation [10] -0.731% | max response [11] -1.7% | Potency [12] | max response [13] 0.665% | max response [14] -11.8% | max response [15] -2.13% | outcome [16]
-7.43%: max response [8]

CC(C)OC(=O)c1ccccc1C(=O)OC(C)C
-10.4%: max response [5]
-19.4%: max response [8]
inactive: Potency [1] | Potency [2] | Potency [3] | Potency [6] | activation [17] -2.02% | activation [10] 1.05% | Potency [12] | max response [13] 0.0901% | max response [14] -5.59% | Potency [18] | max response [15] 2.54% | outcome [16]

O=C(OCC1CCC2OC2C1)C1CCC2OC2C1 (centres undefined)
inactive: Potency [1] | Potency [2] | Potency [3] | Potency [20] | outcome [4] | Potency [6] | Potency [7] | max response [9] -6.03% | activation [17] 1.33% | activation [10] 1.05% | max response [11] 0.673% | Potency [12] | max response [13] -4.32% | max response [14] -11.2% | max response [15] 1.7% | outcome [16]
-10.9%: max response [5]
1.3%: max response [8]
-2.67%: max response [19]

CC1=CC2C3CC(C=C3C)C2C1 (centres undefined)
inactive: Potency [1] | Potency [2] | Potency [3] | Potency [20] | outcome [4] | Potency [6] | Potency [7] | max response [9] 3.65% | activation [17] -0.782% | activation [10] -1.81% | Potency [12] | max response [13] 1.82% | max response [14] -3.16% | Potency [18] | max response [15] -0.63% | outcome [16]
7.89%: max response [19]
-8.84%: max response [5]
-10.9%: max response [8]

COC(=O)c1ccccc1C(=O)O
-12.1%: max response [5]
47.6%: max response [19]
inactive: Potency [1] | Potency [2] | Potency [3] | Potency [20] | outcome [4] | Potency [6] | Potency [7] | max response [9] -10.2% | activation [17] -0.0496% | activation [10] 0.0502% | max response [11] -0.96% | Potency [12] | max response [13] -2.33% | max response [14] -13.6% | Potency [18] | max response [15] 2.64% | outcome [16]
-4.92%: max response [8]

CCOC(=O)CC(O)(CC(=O)OCC)C(=O)OCC
-10.3%: max response [5]
-3.18%: max response [8]
inactive: Potency [1] | Potency [2] | Potency [3] | outcome [4] | Potency [6] | Potency [7] | max response [9] -3.42% | activation [17] -1.34% | activation [10] 0.341% | max response [11] 0.853% | Potency [12] | max response [13] -8.63% | max response [14] 3.07% | max response [15] -0.162% | outcome [16]

c1ccc(-c2ccc(-c3ccccc3)cc2)cc1
-5.51%: max response [8]
inactive: Potency [1] | Potency [2] | Potency [3] | Potency [20] | outcome [4] | Potency [7] | max response [9] 1.88% | activation [17] 0.439% | activation [10] 6.5% | max response [11] -0.186% | max response [14] -2.69% | Potency [18] | outcome [16]
-0.983%: max response [19]

Cc1cc(C)c(N)c(Cl)c1
-1.71%: max response [5]
24.2%: max response [19]
inactive: Potency [1] | Potency [2] | Potency [3] | Potency [20] | outcome [4] | Potency [6] | Potency [7] | activation [10] -1.79% | Potency [12] | max response [14] -10.1% | Potency [18] | max response [15] -0.981% | outcome [16]

C[Si]1(C)O[Si](C)(C)O[Si](C)(C)O[Si](C)(C)O[Si](C)(C)O1
-10.4%: max response [8]
5.15%: max response [19]
-18.1%: max response [5]
inactive: Potency [1] | Potency [2] | Potency [3] | Potency [20] | outcome [4] | Potency [6] | Potency [7] | max response [9] 2.84% | activation [17] -6.08% | activation [10] 0.106% | max response [11] -3.04% | Potency [12] | max response [13] -13.9% | max response [14] -11.9% | Potency [18] | max response [15] -3.44% | outcome [16]

CC1(C)CC(N)CC(C)(CN)C1 (centres undefined)
-18%: max response [19]
inactive: Potency [1] | Potency [2] | Potency [3] | Potency [20] | outcome [4] | Potency [6] | Potency [7] | max response [9] 4.46% | activation [17] -0.653% | max response [11] -3.48% | Potency [12] | max response [13] -2.66% | max response [14] -2.22% | Potency [18] | max response [15] -2.15% | outcome [16]
-12.5%: max response [8]
-8.73%: max response [5]
